tim23-1 inh: tim23-1 yeast growth inhibition; S. cerevisiae tim23-1 growth, BacTiter-Glo luminescence, 24 h; inhibition, % at 20 µM; 330,000 compounds, 1.3% hits; AID 463212;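 active = growth inhibition of the mutant yeast at or above 50%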;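 also: temperature-sensitive mutant grown at 25 °C; plate controls were DMSO-treated mutant yeast for no effect and medium wells lacking yeast for full effect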
NLRP3 yeast inh: blocks the NALP3 inflammasome reconstituted in yeast | Yeast reconstituted NLRP3/ASC/caspase-1, beta-gal luminescence, 24 h | inhibition, % at 10 µM | 330,000 compounds, 0.39% hits | AID 2825;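 active = inhibition of 50% or more; inactive = inhibition below 50%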;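 also: plate controls were induced DMSO wells for no effect and uninduced yeast grown without galactose for full effect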
SKKanGAS inh: blocks kanamycin growth of S. pyogenes SKKanGAS strain; BacTiter-Glo, 6 h; inhibition, % at 7.5 µM; AID 1662; 300,000 compounds, 1.3% hits;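 active = mean replicate score, as percent of positive control median, at least 50; inconclusive = mean below 50 but one replicate at or above 50; inactive = mean and every replicate below 50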;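 also: strain carries kanamycin resistance gene driven by streptokinase promoter and grows in 40 µg/ml kanamycin; loss of luminescence reflects streptokinase promoter inhibition or plain growth inhibition; 0% = median of DMSO wells and 100% = positive control at its reference dose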
TIM10 inh: inhibits growth of TIM10 yeast strain | 330,000 compounds, 1.4% hits | AID 463195 | S. cerevisiae TIM10 strain growth, BacTiter-Glo luminescence, 24 h | inhibition, % at 10 µM;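 active = inhibition of 40% or more at the single tested concentration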;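 also: wild-type TIM10 isogenic control strain grown at permissive 25 °C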
tim10-1 inh: inhibits growth of tim10-1 mutant yeast | S. cerevisiae tim10-1 ts strain growth, BacTiter-Glo, 24 h | inhibition, % at 20 µM | 330,000 compounds, 2.2% hits | AID 463190;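 active = inhibition of at least 40%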;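 also: mutant grown at 25 °C; 0% = DMSO wells with yeast and 100% = wells holding no yeast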
PfHsp90 yeast 2: reduces growth (ATP signal) of yeast expressing P. falciparum Hsp90; S. cerevisiae expressing PfHsp90, BacTiter-Glo ATP, 48 h; yeast lacking PDR1 and PDR3 efflux regulators; inhibition, % at 9.4 µM; 310,000 compounds, 0.32% hits; AID 504621;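 active = every replicate shows inhibition above about 80%, whatever the replicate mean, limit read from the data; inconclusive = mean inhibition reaches the set limit but some replicate falls short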;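 also: 0% = DMSO neutral controls and 100% = 20 µM radicicol positive controls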
tim10 confirm: TIM10 yeast growth inhibition, confirmed | 4,600 compounds, 63% hits | inhibition, % at 10 µM | AID 463215 | shares compounds with TIM10 inh | S. cerevisiae tim10 strain growth, BacTiter-Glo luminescence, 24 h;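 active = inhibition of yeast growth at or above a set limit in either of two replicates at 10 µM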;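 also: this counterscreen used the strain with wild-type TIM10; 0% = yeast with DMSO and 100% = medium wells lacking yeast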
Starred values were filed as active, the others as inactive; ? = inconclusive; . = no result shown. Most compounds without a hit are left out; they make up all but 4.6% or so of the library.

SMILES | tim23-1 inh | NLRP3 yeast inh | SKKanGAS inh | TIM10 inh | tim10-1 inh | PfHsp90 yeast 2 | tim10 confirm
COc1ccc(N2CCN(CCNC(=O)CCC(=O)NNc3nc4ccccc4c4nc(C)nn34)CC2)cc1 | 12 | 41 | 4 | 0 | 17 | 7 | .
CCNC(=S)N=Nc1c(O)[nH]c2ccc(C(C)C)cc12 | 35 | 26 | -18 | 41* | 32 | 0 | -20
COc1cc(CNC(C)C)c(Br)cc1OC1CCCC1 | 14 | 21 | 0 | 1 | 13 | -3 | .
O=C(Nc1ccc(C(F)(F)F)cc1)c1cc(S(=O)(=O)NCC2COc3ccccc3O2)ccc1F (stereo unspecified) | 9 | -3 | ? | 42* | 2 | -31 | 45*
CCOc1cc(C(=O)Nc2ccc(NC(C)=O)cc2)ccc1OCC(=O)N1CCCCC1 | -3 | 3 | 4 | 5 | 0 | 14 | .
COc1ccc(N2C(=O)CSC2c2ccc3c(c2)OCO3)c(OC)c1 (stereo unspecified) | 21 | -22 | 0 | 41* | 40 | -1 | 27
O=c1c2c3c(sc2ncn1/N=C/c1ccc([N+](=O)[O-])o1)CCCC3 | -79 | 35 | 3 | 69* | -21 | 105* | 96*
CN1CCN(c2nc(-c3ccc(Cl)s3)cs2)CC1 | 10 | 17 | 2 | 11 | 16 | 12 | .
COc1ccc(OC)c(-n2c(SCC(N)=O)nnc2-c2c[nH]c3ccccc23)c1 | 9 | 0 | -5 | 98* | 6 | -7 | 2
CCc1cccc(CC)c1NC(=S)NC(C)c1ccccc1 (stereo unspecified) | 26 | 8 | 5 | 53* | 39 | -18 | 39*
COc1ccccc1CNC(=S)NCCc1ccccc1 | 18 | 12 | 4 | 41* | 36 | 19 | 17
COc1ccc(-c2oc3ncn(CCN4CCOCC4)c(=N)c3c2-c2ccc(OC)cc2)cc1 | 35 | 11 | 2 | 42* | 37 | -2 | 19
Cc1ccc(NC(=S)NCCSc2ccc(Cl)cc2)c(C)c1 | 24 | 32 | -2 | -8 | 31 | -20 | .
O=C(N/N=C/C=C\c1ccco1)c1ccccn1 | 16 | 11 | 0 | 90* | 3 | -5 | 2
COc1ccc(NC(=O)c2cc3n(n2)C(C(F)(F)F)CC(c2ccc4c(c2)OCO4)N3)cc1OC (stereo unspecified) | 34 | 13 | . | 41* | 38 | -2 | 35*
O=C(Cn1c(=O)oc2cc(S(=O)(=O)N3CCCCC3)ccc21)N1CCCCC1 | -8 | 16 | 5 | 5 | 8 | -4 | .
CCN1CCN(Cc2ccc(NC(=O)c3ccc(C)c(NC(=O)c4ccno4)c3)cc2C(F)(F)F)CC1 | -7 | 11 | -3 | -6 | -30 | -5 | .
S=C1NCCOCCOCCNC(=S)N2CCOCCOCCN1CCOCCOCC2 | -12 | 11 | -1 | 12 | 1 | 28 | .
Cc1ccc(-c2csc(N(CC3CCCO3)C(=O)c3ccco3)n2)cc1 (stereo unspecified) | 5 | 14 | -3 | 43* | 27 | -17 | 42*
Cc1c(C2(O)CCCCC2)[nH]c2cnccc12 | 11 | 21 | . | 1 | -3 | 24 | .
COCCOC(=O)C1=C(C)OC(N)=C(C#N)C1c1cc2cccc(C)c2nc1Cl (stereo unspecified) | 44 | 14 | 1 | 29 | 35 | 0 | .
O=C(NC(=S)Nc1ccccn1)c1cc(-c2ccccc2)nc2ccccc12 | 41 | 20 | 11 | 47* | 36 | -6 | 6
CC(C)c1ccc(NNC(=O)C2CCC2)cc1 | 29 | 26 | 3 | -68 | -77 | -5 | .
O=C(NC1CC(=O)N(c2cccc(F)c2)C1)C(=O)c1c[nH]c2ccccc12 (stereo unspecified) | -11 | -4 | -6 | 97* | -4 | . | -2
O=C(Nc1nc(-c2ccco2)c(-c2ccco2)s1)c1c(F)cccc1Cl | 38 | 12 | . | 25 | 30 | -18 | .
SMILES | tim23-1 inh | NLRP3 yeast inh | SKKanGAS inh | TIM10 inh | tim10-1 inh | PfHsp90 yeast 2 | tim10 confirm
O=C(Nc1cccc(Cl)c1N1CCCC1)c1cccc(-c2cc3ccccc3oc2=O)c1 | 15 | 2 | 14 | 14 | 9 | -4 | .
Cc1ccccc1-n1c(-c2csc3ccccc23)n[nH]c1=S | 32 | 8 | -10 | 40* | 35 | -20 | -30
COC(=O)C/C(O)=C(/N=Nc1cccc(C(F)(F)F)c1)C(=O)OC | 23 | 18 | 4 | 10 | 13 | -8 | .
COc1ccc(CCNC(=S)NC(=O)c2ccccc2)cc1C | 31 | 16 | 7 | 45* | 23 | -10 | 50*
CCc1cccc2c(C(=S)N3CCCC3)c[nH]c12 | 26 | 17 | 4 | 33 | 32 | -7 | .
COc1cnc(-c2ccccc2)nc1Oc1ccccc1C | 3 | -4 | 7 | -13 | -14 | 2 | .
CC(C)(C)OC(=O)CNC(=O)c1nc[nH]c1C(=O)N1CCc2ccccc2C1 | 6 | 24 | 1 | 1 | 4 | 8 | .
CC1CC(C)CN(C(=O)CCCn2c(=S)[nH]c3ccccc3c2=O)C1 (stereo unspecified) | 42 | 17 | 6 | 43* | 29 | -31 | 19
COc1ccc(C2(CNC(=O)Cc3ccc(OC)c(OC)c3)CCOCC2)cc1 | 5 | 17 | 12 | -10 | 6 | 7 | .
Brc1ccc(C=Nc2ccc3c(c2)OCCOCCOCCO3)s1 | -6 | -2 | 0 | -4 | -7 | 9 | .
COc1ccc(N(CC(=O)Nc2cc(Cl)ccc2OC)S(=O)(=O)c2c(C)[nH]c(=O)[nH]c2=O)cc1 | 0 | -1 | 10 | 44* | -8 | -9 | -3
N/C(=N\NC(=O)c1ccccc1)c1cc2ccccc2oc1=O | 12 | 28 | -11 | 48* | -4 | -9 | 17
O=C(N/C(=C/c1cccc([N+](=O)[O-])c1)C(=O)N1CCCCCC1)c1cccs1 | 13 | 6 | 6 | 18 | 22 | -1 | .
COc1ccc(N(CC(=O)Nc2ccc(C)c(F)c2)S(=O)(=O)c2c(C)noc2C)cc1 | 6 | -3 | 2 | 14 | 12 | -39 | .
Cc1ccccc1OCC(=O)Nc1ccccc1NC(=O)c1ccco1 | 7 | 12 | -4 | -5 | -3 | -3 | .
COc1ccc2nc3sc(C(=O)NCCN4CCc5ccccc5C4)cc3cc2c1 | 39 | 12 | 11 | 75* | 31 | -7 | 80*
O=S(=O)(c1cccc(NC(=S)N2CCN(c3ccccc3F)CC2)c1)C(F)F | 3 | -11 | 0 | 47* | 28 | -4 | 36*
O=C(Nc1ccc(Cl)cn1)c1ccc(Oc2ccccc2)cc1 | 12 | 34 | 4 | 75* | -5 | 5 | 17
S=c1[nH]nc(-c2ccc(Br)o2)n1Cc1ccccc1 | 46 | -15 | 4 | 46* | 38 | 0 | 35*
